D2 antagonist – HTS Assay for Allosteric Antagonists of the Human D2 Dopamine Receptor: Primary Screen for Antagonists; D(2) dopamine receptor (Homo sapiens), P14416; HEK293 TREx D2 cells, calcium flux, dopamine EC80; inhibition, % at 10 µM; 2% of 340,000 active; AID 485344, 2010; in the data active = inhibition above about 30%; inactive = below that, where a call was filed
Target sequence (P14416 whole entry, looked up): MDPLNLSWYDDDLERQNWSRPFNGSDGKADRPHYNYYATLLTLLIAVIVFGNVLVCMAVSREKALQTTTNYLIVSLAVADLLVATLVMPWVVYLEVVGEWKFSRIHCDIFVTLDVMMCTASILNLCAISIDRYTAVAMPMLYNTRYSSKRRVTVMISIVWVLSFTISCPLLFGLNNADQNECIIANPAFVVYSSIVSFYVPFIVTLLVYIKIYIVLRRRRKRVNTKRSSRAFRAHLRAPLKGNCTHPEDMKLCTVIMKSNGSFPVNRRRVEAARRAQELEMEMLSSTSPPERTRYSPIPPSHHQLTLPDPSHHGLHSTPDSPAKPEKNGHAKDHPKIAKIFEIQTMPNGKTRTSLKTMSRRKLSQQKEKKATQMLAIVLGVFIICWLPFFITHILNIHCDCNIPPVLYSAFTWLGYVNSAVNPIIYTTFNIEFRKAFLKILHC
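Cells plated overnight at 30 C with tetracycline; no-wash calcium dye, 30–90 min RT; 10 s baseline; compound pinned; 180 s read; EC80 dopamine added; another 180 s read.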
D2 ag-1 – Beta-Arrestin HTS for Positive Allosteric Modulators of the Human D2 Dopamine Receptor: Agonists; 0.084% of 360,000 active; DiscoveRx PathHunter D2 beta-arrestin, luminescence, 90 min; 100% = 57 uM dopamine signal; AID 624465, 2012; activation, % (no concentration beside the values); in the data active = activation above about 40%; inconclusive = between about 15% and that limit
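Agonist mode: compounds alone added to overnight-plated D2 PathHunter cells for 90 min at 37 C, with 57 uM final dopamine (EC100) defining full response. Beta-arrestin recruitment detected by chemiluminescent reagent, read after 1 h at ambient temperature.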
D2 PAM-1 – HTS Assay for Positive Allosteric Modulators of the Human D2 Dopamine Receptor: Primary Screen for Potentiators; HEK293 T-REx D2, calcium flux, EC20 dopamine potentiation; potentiation, % at 10 µM; 0.34% of 340,000 active; AID 485347, 2010;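 active = potentiation over 3 SD above the plate norm, cut at about 30% in these data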
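Using a no-wash calcium dye in inducible, force-coupled HEK293 Trex cells expressing D2, we tracked fluorescence each second for 180 s after compound, then for 180 s after EC20 dopamine to detect augmented signalling.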
D2 PAM-2 – Beta-Arrestin HTS for Positive Allosteric Modulators of the Human D2 Dopamine Receptor: Potentiators; D(2) dopamine receptor (Homo sapiens), P14416; DiscoveRx D2 beta-arrestin cells, luminescence, 90 min; 100% = 57 uM dopamine signal; potentiation, % (no concentration beside the values); 0.23% of 360,000 active; AID 624464, 2012; in the data active = potentiation above about 50%; inconclusive = mostly about 30% to 49%
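PathHunter beta-arrestin assay in DiscoveRx D2 cells. Compounds were added with an EC20 of dopamine (50 nM final) for 90 min at 37 deg C. Luminescence was read 1 h after detection reagent, with 57 uM dopamine as the EC100 control.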
D2 ag-2 – HTS Assay for Allosteric Agonists of the Human D2 Dopamine Receptor: Primary Screen for Agonists | D(2) dopamine receptor (Homo sapiens), P14416 | HEK293 T-REx D2 cells, calcium flux agonist mode | activation, % at 2 µM | 0.53% of 340,000 active | AID 485358, 2010;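 active = activation over 3 SD above normal in the single-dose calcium agonist read, cut at about 30% in these data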
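HEK293 Trex D2 cells, tetracycline-induced, o/n 30 C 5% CO2; no-wash Ca dye, RT 30–90 min; 10-cycle baseline, 23 nl cpd added, kinetic Ca read 180 s; agonist hits = positive Ca response.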
D3 arrestin ag – qHTS of D3 Dopamine Receptor Agonist: D3 Dopamine Receptor B-arrestin Agonist Confirmatory Assay | shares compounds with D2 ag-2 | DiscoveRx D3 beta-arrestin cells, luminescence, 90 min | Potency, µM (top dose mostly 76.9 µM), actives largely listed as activators | 4% of 2,300 active | AID 720506, 2013; note: nearly all actives have a fitted effect of over 70% in size
D2 ag-3 – qHTS of D3 Dopamine Receptor Agonist: D2 Dopamine Receptor B-arrestin Agonist Counterscreen; shares compounds with D2 ag-2; DiscoveRx PathHunter D2 beta-arrestin, luminescence, 90 min; response scale: percent relative to full dopamine signal; Potency, µM (top dose mostly 76.9 µM), usual class: activators; 5.9% of 2,300 active; AID 720507, 2013; note: nearly all actives have a fitted effect of over 70% in size
Hits are given with their value. Most compounds without a hit are left out; they make up all but 2.4% or so of the library. Unless noted, calls come from the whole dose curve; as a rule, active = well fitted activation curve with a large enough effect; inconclusive = small, poorly fitted or top-dose-only effect; inactive = flat fitted curve, though single readings scatter.

For O=C(NCC(c1ccco1)N1CCN(c2ccccc2)CC1)c1ccco1 (stereo not given) the results were D2 antagonist 40.3, D2 ag-1 inactive, D2 PAM-1 inactive, D2 PAM-2 inactive, D2 ag-2 inactive, D3 arrestin ag inconclusive and D2 ag-3 inconclusive.
For O=C(NC1CCN(S(=O)(=O)c2ccc(F)cc2)CC1)c1ccco1 the results were D2 antagonist inactive, D2 ag-1 inactive, D2 PAM-1 inactive, D2 PAM-2 inactive and D2 ag-2 inactive.
Screening COc1ccc(C(CNc2ccc(S(=O)(=O)N3CCN(C)CC3)cc2[N+](=O)[O-])N(C)C)cc1 (stereo not given) returned D2 antagonist inactive, D2 ag-1 inactive, D2 PAM-1 inactive, D2 PAM-2 inactive and D2 ag-2 inactive.
`Nc1c(C(=O)CSc2n[nH]c(-c3ccccc3)n2)c(=O)[nH]c(=O)n1C1CC1` gave D2 antagonist inactive, D2 ag-1 inconclusive, D2 PAM-1 inactive, D2 PAM-2 inactive, D2 ag-2 65.7, D3 arrestin ag inactive and D2 ag-3 inactive.
CCOC(=O)C1CCCN(S(=O)(=O)c2cc3c4c(c2)CCN4C(=O)CC3)C1 (stereo not given) was read as D2 antagonist inactive, D2 ag-1 inconclusive, D2 PAM-1 inactive, D2 PAM-2 inactive and D2 ag-2 inactive.
`CCc1ccccc1NC(=O)CCCN1C(=O)c2cccnc2C1=O` gave D2 antagonist inactive, D2 ag-1 inactive, D2 PAM-1 inactive, D2 PAM-2 inactive, D2 ag-2 41.1, D3 arrestin ag inactive and D2 ag-3 inactive.
Screening CCCCNC(=O)C1(C)CCC(=O)N1CCOc1ccccc1 (stereo not given) returned D2 ag-1 inactive and D2 PAM-2 inactive.
Screening O=C(NCCCn1ccnc1)C(=O)NCC(c1ccco1)N1CCN(c2ccc(F)cc2)CC1 (stereo not given) returned D2 antagonist inactive, D2 ag-1 inactive, D2 PAM-1 inactive, D2 PAM-2 inactive and D2 ag-2 inactive.
For CCCCN(C(=O)C1CC(=O)N(CCc2ccc(OC)c(OC)c2)C1)c1c(N)n(CCCC)c(=O)[nH]c1=O (stereo not given) the results were D2 antagonist inactive, D2 ag-1 inactive, D2 PAM-1 inactive, D2 PAM-2 inactive and D2 ag-2 inactive.
Screening O=C(C1CC(=O)N(c2ccc(F)cc2)C1)N1CCC(c2nc3ccccc3[nH]2)CC1 (stereo not given) returned D2 antagonist inactive, D2 ag-1 inactive, D2 PAM-1 inactive, D2 PAM-2 inactive and D2 ag-2 inactive.
Screening COc1ccc([N+](=O)[O-])cc1NC(=O)c1ccc(Br)s1 returned D2 antagonist inactive, D2 ag-1 inactive, D2 PAM-1 inactive, D2 PAM-2 inactive and D2 ag-2 inactive.
O[C@@H]1CN(Cc2ccc(-n3cccn3)cc2)CC[C@H]1N1CCN(c2ccccc2F)CC1 was read as D2 antagonist 38.5, D2 ag-1 inactive, D2 PAM-1 inactive, D2 PAM-2 inactive, D2 ag-2 65.0, D3 arrestin ag inactive and D2 ag-3 inconclusive.
`O=C(CN1CCN(c2ccccn2)CC1)Nc1ccc2ccccc2c1` gave D2 antagonist inactive, D2 ag-1 inactive, D2 PAM-1 inactive, D2 PAM-2 inactive, D2 ag-2 inactive, D3 arrestin ag inactive and D2 ag-3 inactive.
`CCC(C)N(C(=O)c1csnn1)C(C(=O)NCc1ccc(F)cc1)c1ccccc1` (stereo not given) gave D2 antagonist inactive, D2 ag-1 inactive, D2 PAM-1 inactive, D2 PAM-2 inactive and D2 ag-2 inactive.
O=C(c1ccco1)N1CCN(C(c2cccs2)c2nnnn2C2CCCC2)CC1 (stereo not given) was read as D2 antagonist inactive, D2 ag-1 inactive, D2 PAM-1 inactive, D2 PAM-2 inactive and D2 ag-2 inactive.
`Cc1cc(C)c(OCC(=O)OCC(=O)NCCC2=CCCCC2)c(C)c1` gave D2 antagonist inactive, D2 ag-1 inactive, D2 PAM-1 inactive, D2 PAM-2 inactive and D2 ag-2 inactive.
`CCOC(=O)C1CCN(CC(O)COc2ccc(C(C)=O)cc2)CC1` (stereo not given) gave D2 antagonist 31, D2 ag-1 inactive, D2 PAM-1 inactive, D2 PAM-2 inactive, D2 ag-2 41, D3 arrestin ag inactive and D2 ag-3 inactive.
For O=C(Nc1cc2c(cc1C(=O)c1ccccc1Cl)OCCO2)c1ccccc1 the results were D2 PAM-1 inactive.
For CC(=NCCc1c(C)[nH]c2ccc(OC(F)(F)F)cc12)C1=C(O)CC(c2ccccc2)CC1=O (stereo not given) the results were D2 antagonist inactive, D2 ag-1 inactive, D2 PAM-1 inactive, D2 PAM-2 inactive, D2 ag-2 inactive, D3 arrestin ag inactive and D2 ag-3 inactive.
Screening CCCCCCc1cc2cc(-c3nnc(-c4cc(OC)c(OC)c(OC)c4)o3)c(=O)oc2cc1O returned D2 antagonist inactive, D2 ag-1 inactive, D2 PAM-1 inactive, D2 PAM-2 inactive and D2 ag-2 inactive.
FC(F)(F)c1ccccc1NC(=S)N1CCN(c2ccccn2)CC1 was read as D2 antagonist inactive, D2 ag-1 inactive, D2 PAM-1 inactive, D2 PAM-2 inactive, D2 ag-2 41, D3 arrestin ag inactive and D2 ag-3 inactive.
`O=C1CS(=O)(=O)C2(C(=O)Nc3ccccc32)N1c1cccc(Cl)c1` (stereo not given) gave D2 PAM-1 inactive and D2 ag-2 inactive.
`C=CCN(CC=C)CCOc1cc(C)ccc1[N+](=O)[O-]` gave D2 antagonist inactive, D2 ag-1 inactive, D2 PAM-1 inactive, D2 PAM-2 inactive, D2 ag-2 inactive, D3 arrestin ag inactive and D2 ag-3 inactive.
For CCOC(=O)CCCSc1nnc(CCCCCN2C(=O)c3cccc4cccc(c34)C2=O)o1 the results were D2 antagonist inactive, D2 ag-1 inactive, D2 PAM-1 inactive, D2 PAM-2 inactive and D2 ag-2 inactive.
COc1ccc(N2CCN(Cc3nc(N)nc(N4CCCc5ccccc54)n3)CC2)cc1 was read as D2 antagonist inactive, D2 ag-1 inactive, D2 PAM-1 inactive, D2 PAM-2 inactive, D2 ag-2 48.7, D3 arrestin ag inactive and D2 ag-3 inactive.
For CCC(C(=O)Nc1ccc2c(c1)OCCO2)n1nnc2ccccc2c1=O (stereo not given) the results were D2 antagonist inactive, D2 ag-1 inactive, D2 PAM-1 inactive, D2 PAM-2 inactive and D2 ag-2 inactive.

Source: PubChem BioAssay
